Laboratory results published in PubChem BioAssay (Tox21).
Results filed as inconclusive are left out. Activity calls are given as the source filed them. Unless noted, calls follow the shape of the dose curve; as a rule, active = well fitted curve in the direction sought with a large enough effect in the repeat runs; inconclusive = weak or mixed curves; inactive = no such curve, though single readings can be large; an effect the other way counts as inactive or inconclusive.

What was measured:
[1] = qHTS assay to identify small molecule antagonists of the glucocorticoid receptor (GR) signaling pathway - cell viability counter screen (AID 720693); also: nearly all actives have a fitted effect of over 55% in size
[2] = qHTS assay for identifying genotoxic compounds that show differential cytotoxicity against isogenic chicken DT40 cell lines with known DNA damage response pathways - wild type cell line (AID 743012); also: nearly all actives have a fitted effect of over 60% in size
Method in brief: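 Endpoint: CellTiter-Glo luminescence, 30 min RT. Cells: wild type DT40, 300/well. Exposure: compounds in DMSO, 40 h, 37 C/5% CO2, after ~0.5 h pre-incubation.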

[3] = qHTS assay for identifying genotoxic compounds that show differential cytotoxicity against isogenic chicken DT40 cell lines with known DNA damage response pathways - Rev3 mutant cell line (AID 743014); also: nearly all actives have a fitted effect of over 55% in size
[4] = qHTS assay for identifying genotoxic compounds that show differential cytotoxicity against isogenic chicken DT40 cell lines with known DNA damage response pathways - Rad54/Ku70 mutant cell line (AID 743015); also: nearly all actives have a fitted effect of over 60% in size
[5] = qHTS assay to identify small molecule antagonists of the androgen receptor (AR) signaling pathway - cell viability counter screen (AID 743033; also: nearly all actives have a fitted effect of over 45% in size)
[6] = qHTS assay to identify small molecule antagonists of the androgen receptor (AR) signaling pathway using the MDA cell line - cell viability counter screen (AID 743041; also: nearly all actives have a fitted effect of over 45% in size)
Method in brief: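 Viability read by CellTiter-Fluor fluorescence in the same wells as the antagonist screen, added after 15.5 h of a 16 h, 37C exposure. Human breast carcinoma MDA-kb2 AR-luc cells, compounds co-dosed with agonist R1881.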

[7] = qHTS assay to identify small molecule antagonists of the thyroid receptor (TR) signaling pathway - cell viability counter screen (AID 743064); also: nearly all actives have a fitted effect of over 50% in size
Method in brief: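 GH3.TRE-Luc cells, 4 h pre-plating; cpd + T3 1 nM final; 37 °C 23.5 h; CellTiter-Fluor 30 min; fluorescence read.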

[8] = qHTS assay to identify small molecule antagonists of the thyroid receptor (TR) signaling pathway (AID 743065); also: series mostly up to about 70 µM; nearly all actives have a fitted effect of over 55% in size
Method in brief: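 Antagonism measured as loss of luciferase signal in GH3 cells stably carrying a TRE-luciferase reporter, co-treated with compound and T3 (1 nM final) for 23.5 h at 37 C. Viability was read in the same well by CellTiter-Fluor.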

[9] = system: thyroid hormone receptor (rat, GH3 cells); assay: qHTS assay to identify small molecule agonists of the thyroid receptor (TR) signaling pathway (AID 743066; calls by dose curve)
[10] = qHTS assay to identify small molecule antagonists of the estrogen receptor alpha (ER-alpha) signaling pathway - cell viability counter screen (AID 743074; calls by dose curve;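 also: HEK293 cells carrying ER-alpha-UAS-bla reporter stimulated with 17beta-estradiol; nearly all actives have a fitted effect of over 45% in size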)
[11] = qHTS assay to identify small molecule antagonists of the estrogen receptor alpha (ER-alpha) signaling pathway using the BG1 cell line - cell viability counter screen (AID 743081);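 also: compound given together with 17beta-estradiol as the ER stimulus; series mostly up to about 70 µM; nearly all actives have a fitted effect of over 45% in size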
Aromatase (Homo sapiens) = Aromatase (Homo sapiens) (UniProt P11511); assay: qHTS assay to identify aromatase inhibitors (AID 743083); also: series mostly up to about 70 µM; nearly all actives have a fitted effect of over 55% in size
Chain of Aromatase (Homo sapiens) (P11511 whole entry, looked up): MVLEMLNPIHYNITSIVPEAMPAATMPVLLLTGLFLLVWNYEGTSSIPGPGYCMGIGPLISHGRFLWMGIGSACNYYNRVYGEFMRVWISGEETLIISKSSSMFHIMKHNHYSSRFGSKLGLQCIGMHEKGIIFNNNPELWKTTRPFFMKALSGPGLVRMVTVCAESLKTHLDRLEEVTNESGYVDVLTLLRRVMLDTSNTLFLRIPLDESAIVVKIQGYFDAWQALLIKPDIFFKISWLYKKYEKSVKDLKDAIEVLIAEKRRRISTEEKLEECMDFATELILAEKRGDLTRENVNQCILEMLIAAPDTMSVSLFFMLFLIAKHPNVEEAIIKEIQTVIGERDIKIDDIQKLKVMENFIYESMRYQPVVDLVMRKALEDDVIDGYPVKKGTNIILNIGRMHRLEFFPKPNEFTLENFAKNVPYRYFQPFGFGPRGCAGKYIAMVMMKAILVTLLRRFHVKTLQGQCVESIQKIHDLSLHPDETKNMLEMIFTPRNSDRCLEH

[12] = target: Estrogen receptor (Homo sapiens) (UniProt P03372); assay: qHTS assay to identify small molecule antagonists of the estrogen receptor alpha (ER-alpha) signaling pathway (AID 743069; active = well fitted curve in the direction sought with a large enough effect in the signal ratio in the repeat runs, not every such curve was filed as active; the % refers to the signal ratio)
Chain of Estrogen receptor (Homo sapiens) (P03372 whole entry, looked up): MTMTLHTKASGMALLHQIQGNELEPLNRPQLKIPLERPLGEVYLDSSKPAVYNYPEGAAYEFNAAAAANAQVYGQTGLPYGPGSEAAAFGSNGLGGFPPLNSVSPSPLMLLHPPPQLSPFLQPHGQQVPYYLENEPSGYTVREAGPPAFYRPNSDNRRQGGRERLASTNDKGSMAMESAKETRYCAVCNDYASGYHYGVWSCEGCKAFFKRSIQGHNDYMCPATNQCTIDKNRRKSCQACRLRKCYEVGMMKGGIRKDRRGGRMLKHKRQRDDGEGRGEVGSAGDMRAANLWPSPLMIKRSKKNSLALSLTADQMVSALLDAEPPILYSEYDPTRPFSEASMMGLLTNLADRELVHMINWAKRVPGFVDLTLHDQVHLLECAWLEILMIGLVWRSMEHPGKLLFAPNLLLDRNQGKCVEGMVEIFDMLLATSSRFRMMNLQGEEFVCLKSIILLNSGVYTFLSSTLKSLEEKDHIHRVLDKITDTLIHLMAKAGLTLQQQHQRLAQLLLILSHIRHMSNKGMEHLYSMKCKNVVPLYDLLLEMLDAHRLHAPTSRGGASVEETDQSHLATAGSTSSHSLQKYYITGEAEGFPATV
Method in brief: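 Antagonist mode: compounds in DMSO were co-added with 17beta-estradiol to ER-alpha-bla HEK293 cells (2% charcoal-stripped serum) and left 18 h at 37C. Reporter inhibition was measured as FRET fluorescence after 2 h LiveBLAzer substrate at room temperature.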

[13] = target: Estrogen receptor (Homo sapiens) (UniProt P03372); assay: qHTS assay to identify small molecule agonists of the estrogen receptor alpha (ER-alpha) signaling pathway (AID 743075; calls by dose curve;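 also: HEK293 GripTite cells with ER-alpha and UAS-driven beta-lactamase reporter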)
[14] = target: Estrogen receptor (Homo sapiens) (UniProt P03372); assay: qHTS assay to identify small molecule agonists of the estrogen receptor alpha (ER-alpha) signaling pathway using the BG1 cell line (AID 743079); also: nearly all actives have a fitted effect of over 20% in size; also: potency is read from the fitted curve at half-maximal effect
[15] = qHTS assay to identify small molecule antagonists of the estrogen receptor alpha (ER-alpha) signaling pathway using the BG1 cell line (AID 743080; calls by dose curve;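 also: BG1 cells stimulated with 17beta-estradiol alongside compound; series mostly up to about 70 µM; nearly all actives have a fitted effect of over 25% in size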)
Method in brief: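 Seeding, 24 h rest, compound transfer from DMSO, 17beta-estradiol addition, 21.5 h incubation, CellTiter-Fluor (30 min, 37 C), then ONE-Glo (30 min, room temperature): this sequence was run on BG1-Luc-4E2 reporter cells.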

[16] = target: Androgen receptor (Homo sapiens) (UniProt P10275); assay: qHTS assay to identify small molecule antagonists of the androgen receptor (AR) signaling pathway (AID 743035; active = well fitted inhibition curve with a large enough effect in the signal ratio in the repeat runs, not every such curve was filed as active; the % refers to the signal ratio)
Chain of Androgen receptor (Homo sapiens) (P10275 whole entry, looked up): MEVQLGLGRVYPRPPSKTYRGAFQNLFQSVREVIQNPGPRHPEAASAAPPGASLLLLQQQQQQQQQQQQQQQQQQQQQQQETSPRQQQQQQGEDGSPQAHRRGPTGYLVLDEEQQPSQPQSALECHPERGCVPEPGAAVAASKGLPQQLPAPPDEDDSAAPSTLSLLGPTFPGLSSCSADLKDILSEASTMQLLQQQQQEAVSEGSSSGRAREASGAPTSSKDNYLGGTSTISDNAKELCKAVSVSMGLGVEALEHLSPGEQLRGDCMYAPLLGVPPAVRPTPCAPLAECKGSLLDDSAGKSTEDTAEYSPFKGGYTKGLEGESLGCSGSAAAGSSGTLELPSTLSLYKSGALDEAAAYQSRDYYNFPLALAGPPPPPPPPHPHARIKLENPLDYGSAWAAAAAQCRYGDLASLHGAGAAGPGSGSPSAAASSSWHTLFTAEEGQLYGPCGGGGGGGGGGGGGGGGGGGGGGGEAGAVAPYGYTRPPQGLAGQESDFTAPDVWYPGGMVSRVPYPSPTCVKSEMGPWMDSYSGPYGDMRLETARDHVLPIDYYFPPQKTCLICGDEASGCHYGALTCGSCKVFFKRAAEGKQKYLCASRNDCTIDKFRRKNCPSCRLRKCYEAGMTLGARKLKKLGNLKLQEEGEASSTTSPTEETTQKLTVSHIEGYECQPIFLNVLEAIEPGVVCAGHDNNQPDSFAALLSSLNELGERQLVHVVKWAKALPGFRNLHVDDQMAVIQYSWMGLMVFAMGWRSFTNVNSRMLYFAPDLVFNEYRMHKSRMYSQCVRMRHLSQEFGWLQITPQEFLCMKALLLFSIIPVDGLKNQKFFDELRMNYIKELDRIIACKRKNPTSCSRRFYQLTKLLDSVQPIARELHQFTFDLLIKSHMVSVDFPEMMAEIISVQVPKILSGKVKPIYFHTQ
Method in brief: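 R1881 agonist challenge of a HEK293 UAS-beta-lactamase AR reporter line in the presence of compound (16 h, 37C); signal taken as FRET fluorescence after 2 h with LiveBLAzer B/G substrate at room temperature.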

[17] = target: Androgen receptor (Homo sapiens) (UniProt P10275); assay: qHTS assay to identify small molecule agonists of the androgen receptor (AR) signaling pathway (AID 743036; active = well fitted activation curve with a large enough effect in the signal ratio in the repeat runs, with a control signal flat, not every such curve was filed as active; the % refers to the signal ratio)
Method in brief: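 AR-bla HEK293 cells, 2,000/well; 4 h preincubation 37C/5% CO2; compound (DMSO) 16 h at 37C; LiveBLAzer B/G FRET substrate 2 h RT; fluorescence intensity read-out.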

[18] = target: Androgen receptor (Homo sapiens) (UniProt P10275); assay: qHTS assay to identify small molecule agonists of the androgen receptor (AR) signaling pathway using the MDA cell line (AID 743040; also: nearly all actives have a fitted effect of over 20% in size)
Method in brief: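 Luciferase agonist assay: 16 h compound exposure at 37C without CO2 in MDA-kb2 AR-luc cells, whose MMTV promoter responds to both AR and GR. Luminescence measured after 30 min room-temperature incubation with ONE-Glo.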

[19] = target: Androgen receptor (Homo sapiens) (UniProt P10275); assay: qHTS assay to identify small molecule antagonists of the androgen receptor (AR) signaling pathway using the MDA cell line (AID 743042; also: nearly all actives have a fitted effect of over 55% in size)
Method in brief: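 Antagonist mode: compounds plus R1881 agonist added to MDA-kb2 AR-luc cells, incubated 16 h at 37C. Luciferase reporter luminescence quantified, with multiplexed CellTiter-Fluor readout for cell viability.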
% is scaled to controls: 0 for no effect and ±100 for the full control effect.

CC(C)C(C)C
inactive: outcome [1] | Potency [2] | Potency [3] | Potency [4] | outcome [5] | outcome [6] | Potency [7] | Potency [8] | Potency [9] | Potency [10] | outcome [11] | Potency (Aromatase (Homo sapiens))

CCOC(=O)CC
inactive: outcome [1] | Potency [2] | Potency [3] | Potency [4] | outcome [5] | outcome [6] | Potency [8] | Potency [9] | outcome [12] | Potency [10] | Potency [13] | Potency [14] | Potency [15] | outcome [11] | Potency (Aromatase (Homo sapiens))

Cc1ccc(O)c([N+](=O)[O-])c1
inactive: outcome [1] | Potency [2] | Potency [3] | Potency [4] | outcome [5] | outcome [6] | Potency [8] | Potency [9] | outcome [12] | Potency [10] | Potency [13] | Potency [14] | Potency [15] | outcome [11] | Potency (Aromatase (Homo sapiens))

CCC(C)SSC(C)CC (centres undefined)
inactive: outcome [1] | Potency [2] | Potency [3] | Potency [4] | outcome [5] | outcome [6] | Potency [7] | Potency [8] | Potency [9] | Potency [10] | Potency [13] | Potency [14] | Potency [15] | outcome [11] | Potency (Aromatase (Homo sapiens))

CCCCCCCCCCCCCCCC(=O)OC
inactive: outcome [1] | Potency [2] | Potency [3] | Potency [4] | outcome [5] | outcome [6] | Potency [7] | Potency [8] | Potency [9] | outcome [12] | Potency [10] | Potency [13] | Potency [14] | Potency [15] | outcome [11] | Potency (Aromatase (Homo sapiens))

CCCC[O][Al]([O]CCCC)[O]CCCC
inactive: outcome [1] | Potency [2] | Potency [3] | Potency [4] | outcome [5] | outcome [6] | Potency [7] | Potency [10] | outcome [11] | Potency (Aromatase (Homo sapiens))

CCCCN(CCCC)CCCCCCN(CCCC)CCCC
inactive: outcome [1] | Potency [2] | Potency [3] | Potency [4] | outcome [5] | outcome [6] | Potency [8] | Potency [9] | outcome [12] | Potency [10] | Potency [13] | Potency [14] | Potency [15] | outcome [11] | Potency (Aromatase (Homo sapiens))

Cc1ccc(NC(N)=O)cc1
inactive: outcome [1] | Potency [2] | Potency [3] | Potency [4] | outcome [5] | outcome [6] | Potency [8] | Potency [9] | outcome [12] | Potency [10] | Potency [13] | Potency [14] | Potency [15] | outcome [11] | Potency (Aromatase (Homo sapiens))

CCCCCC(CC)OC(=O)CCCOc1ccc(Cl)cc1Cl (centres undefined)
inactive: outcome [1] | Potency [2] | Potency [3] | Potency [4] | outcome [5] | outcome [6] | Potency [7] | Potency [8] | Potency [9] | Potency [10] | outcome [11] | Potency (Aromatase (Homo sapiens))

c1coc(Cn2cccc2)c1
inactive: outcome [1] | Potency [2] | Potency [3] | Potency [4] | outcome [5] | outcome [6] | Potency [8] | Potency [9] | outcome [12] | Potency [10] | Potency [13] | Potency [14] | Potency [15] | outcome [11] | Potency (Aromatase (Homo sapiens))

Cc1ccccc1OCC(=O)O
inactive: outcome [1] | Potency [2] | Potency [3] | Potency [4] | outcome [5] | outcome [6] | Potency [8] | Potency [9] | outcome [12] | Potency [10] | Potency [13] | Potency [14] | Potency [15] | outcome [11] | Potency (Aromatase (Homo sapiens))

CN(C)CCCN(C)C
inactive: viability change, negative = cytotoxic [1] 3.46% [at 7.04 µM] | activity change, negative = cytotoxicity [2] -5.84% [at 8.52 µM] | activity, negative = cytotoxicity [3] -13% [at 8.53 µM] | activity change, negative = cytotoxicity [4] 3.34% [at 8.55 µM] | activity change, negative = cytotoxicity [5] 3.01% [at 7.04 µM] | viability change, negative = cytotoxic [6] 5.47% [at 8.47 µM] | activity, negative = inhibition [8] 0.44% [at 8.44 µM] | activation [9] -3.73% [at 8.08 µM] | activity, negative = inhibition [12] 3.46% [at 6.71 µM] | activity, negative = cytotoxicity [10] 12.6% [at 6.72 µM] | activation [13] -1.03% [at 6.71 µM] | activation [14] -6.84% [at 8.47 µM] | activity change, negative = inhibition [15] 2.33% [at 8.47 µM] | activity change, negative = cytotoxicity [11] 12.4% [at 8.47 µM] | activity, negative = inhibition (Aromatase (Homo sapiens)) 7.56% [at 8.47 µM]

CCCCC(CC)COC(=O)CC#N (centres undefined)
inactive: outcome [1] | Potency [2] | Potency [3] | Potency [4] | outcome [5] | outcome [6] | Potency [7] | outcome [12] | Potency [13] | Potency [14] | Potency [15] | outcome [11] | Potency (Aromatase (Homo sapiens))

Cc1ccc(S(=O)(=O)NC(=O)NN2CC3CCCC3C2)cc1 (centres undefined)
inactive: outcome [1] | Potency [2] | Potency [3] | Potency [4] | outcome [5] | outcome [6] | Potency [7] | Potency [8] | Potency [9] | outcome [12] | Potency [10] | Potency [13] | Potency [14] | Potency [15] | outcome [11] | Potency (Aromatase (Homo sapiens))

CCc1ccc(CC)cc1
inactive: outcome [1] | Potency [2] | Potency [3] | Potency [4] | outcome [5] | outcome [6] | Potency [8] | Potency [9] | outcome [12] | Potency [10] | Potency [13] | Potency [14] | Potency [15] | outcome [11] | Potency (Aromatase (Homo sapiens))

C/C=C(\C)C(=O)OC/C=C(\C)CCC=C(C)C
inactive: outcome [1] | Potency [2] | Potency [3] | Potency [4] | outcome [5] | outcome [6] | Potency [8] | Potency [9] | outcome [12] | Potency [10] | Potency [13] | Potency [14] | Potency [15] | outcome [11] | Potency (Aromatase (Homo sapiens))

C/C=C(\C)C=O
inactive: outcome [1] | Potency [2] | Potency [3] | Potency [4] | outcome [5] | Potency [7] | Potency [8] | Potency [9] | outcome [12] | Potency [10] | Potency [13] | Potency [14] | Potency [15] | outcome [11] | Potency (Aromatase (Homo sapiens))

CCCCCCCCCCCC(C)=O
active: Potency [14] 17.2 µM
inactive: outcome [1] | Potency [2] | Potency [3] | Potency [4] | outcome [5] | Potency [7] | outcome [12] | Potency [10] | Potency [15] | outcome [11] | Potency (Aromatase (Homo sapiens))

CC(=O)OC1CCC(C(C)(C)C)CC1 (centres undefined)
inactive: outcome [1] | Potency [2] | Potency [3] | Potency [4] | outcome [16] | outcome [17] | outcome [18] | outcome [19] | Potency [7] | Potency [8] | Potency [9] | outcome [12] | Potency [10] | Potency [13] | Potency [14] | Potency [15] | outcome [11] | Potency (Aromatase (Homo sapiens))
